# “And” between values parts separate entries of the source, which are not always exact repeats. Equal entries are not always repeated. Screen size: about 420,000 compounds; about 50,000 (12%) were called active. Another 26% or so got no clear call; they are omitted. Shown is part of a subset that was picked to be rich in actives. Unmarked numbers belong to inactive results. Calls come from the whole dose curve; as a rule, active = well fitted inhibition curve with a large enough effect; inconclusive = small, poorly fitted or top-dose-only effect; inactive = flat fitted curve, though single readings scatter.
# Assay: qHTS for Inhibitors of human tyrosyl-DNA phosphodiesterase 1 (TDP1): qHTS in cells in presence of CPT; note: nearly all actives have a fitted effect of over 55% in size
# Conditions: chicken DT40 Tdp1-/-;hTDP1 cells + 20 nM CPT, ATP luminescence, 48 h; series mostly up to 46.2 µM; activity change, negative = growth inhibition: at the top concentration
# Outline: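 Chicken DT40 Tdp1-/- cells complemented with human TDP1, 400 cells/well, exposed to compounds plus 20 nM camptothecin for at least 48 h at 37 C; viability read as ATP content by CellTiter-Glo luminescence.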
# % is set by controls: 0 for no effect and ±100 for the full control effect; potency is the fitted concentration of half-maximal effect.
Structure (SMILES),Potency,"activity change, negative = growth inhibition"
CCCn1c(C(O)c2ccc(OCC)cc2)nc2ccccc21 (stereo not drawn),20.6 µM (active),–
Cc1ccc(-c2nnc(CN3CCN(C)CC3)o2)cc1,–,-20.5%
CCc1ccc(NS(=O)(=O)c2ccc3[nH]cc(C(=O)NCCc4cccc(C)c4)c(=O)c3c2)cc1,–,-27.2%
Cc1ccccc1CN1CCN(CC(=O)NCc2ccccn2)C1=O,inactive,–
Cc1ccsc1-c1cc(C(=O)O)c2c(ccc3ccccc32)n1,–,10.3%
O=C(NCc1ccc2c(c1)OCO2)c1cc([N+](=O)[O-])ccc1N1CCOCC1,3.26 µM (active),–
CC1=CCC2C(=O)N(c3cccc(C(=O)NC(C)c4ccccc4)c3)C(=O)C2C1 (stereo not drawn),–,7.83%
O=C(Nc1ccccc1Cl)O/N=C(/c1ccccc1)c1ccccn1,–,4.12%
Nc1cc(=O)n(Cc2ccccc2)c(=O)n1Cc1ccccc1,–,-10.3%
NC(=O)C1CCN(C(=O)c2ccc(C(F)(F)F)cc2)CC1,–,3.63%
C=CCC[C@@H](CCCCC)OC(=O)/C=C/[C@@H](O)[C@H](O)C[C@H](O)CC=C,23.1 µM (active),–
Cc1cc(C(=O)N/N=C\C(Br)=C\c2ccccc2)c(C)o1,8.2 µM (active),–
COc1ccc(NC(=O)Cn2c(-c3ccc(OC)cc3)cn(-c3ccc(C)cc3)c2=O)cc1,–,-0.508%
CNC[C@H]1Oc2c(NC(=O)C3CCCCC3)cccc2C(=O)N([C@H](C)CO)C[C@@H]1C,–,11.7%
COc1ccccc1OCc1ccc(C(=O)N2CCN(C)CC2)o1,–,7.63%
COc1ccc(CCn2cc3c(c2-c2ccc(Br)cc2)c(=O)n(C)c(=O)n3C)cc1OC,23.1 µM (active),–
O=C(Nc1ccc(S(=O)(=O)Nc2nccs2)cc1)c1cc(-c2ccncc2)nc2ccccc12,–,-3.11%
Cc1cc(=O)oc2c3c(cc(OCC(=O)N[C@H](C(=O)O)c4ccccc4)c12)OC(C)(C)CC3,–,1.09%
CC[C@]1(O)C[C@@H]2CN(CCc3c([nH]c4ccccc34)[C@@](C(=O)OC)(c3cc4c(cc3OC)N(C)[C@H]3[C@@](O)(C(=O)OC)[C@H](OC(C)=O)[C@]5(CC)C=CCN6CC[C@]43[C@@H]65)C2)C1,65.1 nM (active) and 47.3 nM (active) and 146 nM (active),–
Cc1ccc(-c2nc(=N)sn2Cc2ccccc2)cc1,4.47 µM (active),–
CCOC(=O)c1cnc(-n2nc(C)cc2C)nc1Nc1cccc(C(C)=O)c1,16.4 µM (active),–
COc1cccc(NC(=O)N2CCCC2C(=O)NC2CCCCC2)c1 (stereo not drawn),–,6%
S=C(NNC(=S)NC1CC2C=CC1C2)NC1CC2C=CC1C2 (stereo not drawn),–,-3.95%
Cc1cc(C)n(-c2ccc3nncn3n2)n1,–,9.29%
Cc1ccc(C)c(S(=O)(=O)Nc2cc(C)on2)c1,–,-2.88%
Cc1cc(C)c2c(Cn3ccnc3)cc(=O)oc2c1,–,13.7%
Cc1ccc(C)c(NC(=O)C(OC(=O)c2ccc(C)s2)c2ccccc2)c1 (stereo not drawn),–,-17.8%

Structure (SMILES),Potency,"activity change, negative = growth inhibition"
COc1cc2ccccc2cc1C(=O)Nc1ccccc1C,–,-16.1%
Cc1c(/C=N\NC(=O)c2cc3ccccc3o2)c2ccccc2n1C,3.66 µM (active),–
CCOCCn1ccc2c(OCC(=O)NCc3ccc(C)cc3)cccc2c1=O,–,-21.4%
C=CCn1c(=S)[nH]c2nc3c(cc2c1=O)COC(C)(C)C3,–,-8.44%
COc1ccc(N)cc1NC(=O)CN1CCOCC1,–,-5.1%
CCCNC(=O)CCC(=O)N1Cc2ccccc2Oc2ncccc21,–,-11.4%
CC(OC(=O)CN1C(=O)COc2ccccc21)C(=O)NCc1ccc(F)cc1 (stereo not drawn),inactive,–
COc1cc(/C=N/N=C(\N)c2nonc2N)cc(OC)c1OC,–,-16.6%
COc1cccc(Nc2ncc3ncc(=O)n(C4CC4)c3n2)c1,14.6 µM (active),–
O=C(CCNC(=O)c1ccc(Br)cc1)NCC(c1ccco1)N1CCCCC1 (stereo not drawn),–,-17.1%
COc1ccc(N2C(=O)NC(NS(=O)(=O)c3ccc(Cl)cc3)(C(F)(F)F)C2=O)cc1 (stereo not drawn),–,4.4%
Cc1cc(C)c2c(NC(=O)C3CC3)nn(C)c2n1,–,-6.29%
CCc1ccc(OCC(=O)OC(C)C(=O)NC2CC2)cc1 (stereo not drawn),–,3.39%
CCOC(=O)CSc1nnc(-c2ccc([N+](=O)[O-])cc2)o1,–,0.129%
Oc1cc2c(cc1O)CN(C(=S)NCCc1ccc(Cl)cc1)CCC2,13.3 µM (active) and 7.08 µM (active),–
Cc1cc(F)ccc1NS(=O)(=O)c1ccc(-n2cccn2)cc1,14.6 µM (active),–
Cc1ccc2c(c1)N(C(=O)Nc1ccc(Br)cc1F)CCO2,–,2.15%
O=C(O)CC1S/C(=N\N=C/c2ccccc2O)N(c2ccc(O)cc2)C1=O (stereo not drawn),–,0.955%
CCOCCCNC(=O)C(NC(=O)Cc1c[nH]c2ccccc12)c1ccc(OC)cc1 (stereo not drawn),–,2.87%
CCOC(=O)C1=C(C)Nc2nc3ccccc3n2C1c1cccs1 (stereo not drawn),–,0.312%
COc1cc(-c2noc(-c3ccc(N4CCCC4)c([N+](=O)[O-])c3)n2)cc(OC)c1OC,–,-2.73%
O=C(NCc1ccncc1)C1CCCN(S(=O)(=O)c2ccc(Br)cc2)C1 (stereo not drawn),–,-26%
CC(NCc1cccs1)C(=O)Nc1cc(Cl)cc(Cl)c1 (stereo not drawn),–,-1%
O=S(=O)(Nc1ccc2[nH]ncc2c1)c1ccccc1Cl,–,-15.7%
Cc1ccc(S(=O)(=O)N2CCC3(CC2)OCCO3)c(C)c1,–,-0.485%
O=C(CCN1CCCO1)N1CCCC(N2CCN(c3cccc(C(F)(F)F)c3)CC2)C1 (stereo not drawn),–,-2.8%

# Reference: PubChem BioAssay AID686979 (National Center for Advancing Translational Sciences (NCATS), 2013)
